Data published in PubChem BioAssay (EPA / NIEHS).
Activity calls are given as the source filed them. Rule for the calls: active = hit-call score of the fitted dose curve at least 0.9, where 1 is the maximum; inactive = score below 0.9.

What was measured:
Conditions in all cases: mRNA level, 48 h; actives raise or lower the signal
[1] = read-out: Fatty Acid-Binding Protein 1 (FABP1), FABP1 (gene 2168); assay: LTEA_HepaRG_FABP1: Life Technologies and Expression Analysis (LTEA) Assay for Fatty Acid-Binding Protein 1 (FABP1) using HepaRG (AID 2283494)
Procedure, shortened: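 Values reflect bidirectional concentration-response fitting of FABP1 mRNA change against 0.5% DMSO controls. Human HepaRG cultures received eight half-log doses (top 100 uM) for 48 h; expression quantified by TaqMan qRT-PCR with housekeeping-gene normalization.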

[2] = read-out: Cytochrome P450 4A22 (Homo sapiens) (UniProt Q5TCH4); assay: LTEA_HepaRG_CYP4A22: Life Technologies and Expression Analysis (LTEA) Assay for Cytochrome P450 4A22 (CYP4A22) using HepaRG (AID 2283495)
Procedure, shortened: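 Readout is CYP4A22 transcript induction or loss, quantified by qRT-PCR and normalized to ACTB, GAPDH and POLR2A. Human HepaRG cells receive test chemicals for 48 h at eight half-log concentrations from 100 uM in 0.5% DMSO.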

[3] = read-out: Cytochrome P450 7A1 (Homo sapiens) (UniProt P22680); assay: LTEA_HepaRG_CYP7A1: Life Technologies and Expression Analysis (LTEA) Assay for Cytochrome P450 7A1 (CYP7A1) using HepaRG (AID 2283496)
Procedure, shortened: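 Using 0.5% DMSO as vehicle and baseline, chemicals were tested in duplicate over an 8-point range from 100 uM on HepaRG cells for 48 h; qRT-PCR signals were normalised to ACTB, GAPDH and POLR2A.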

[4] = read-out: Glutathione S-Transferase (GSTA2), GSTA2 (gene 2939); assay: LTEA_HepaRG_GSTA2: Life Technologies and Expression Analysis (LTEA) Assay for Glutathione S-Transferase (GSTA2) using HepaRG (AID 2283497)
Procedure, shortened: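 Oxidative-stress marker GSTA2 is quantified by TaqMan qRT-PCR in HepaRG cultures treated 48 h across an eight-point range to 100 uM. Expression is normalized to endogenous controls and compared with 0.5% DMSO vehicle.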

[5] = read-out: Glutamate-cysteine ligase catalytic (GCLC), GCLC (gene 2729); assay: LTEA_HepaRG_GCLC: Life Technologies and Expression Analysis (LTEA) Assay for Glutamate-cysteine ligase catalytic (GCLC) using HepaRG (AID 2283498)
Procedure, shortened: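 Oxidative-stress marker GCLC is measured as mRNA change in human HepaRG liver cells after 48 h chemical treatment in 0.5% DMSO, eight concentrations from 100 uM. Activity is fitted bidirectionally against vehicle.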

[6] = read-out: growth arrest and DNA damage 45 (GADD45G), GADD45G (gene 10912); assay: LTEA_HepaRG_GADD45G: Life Technologies and Expression Analysis (LTEA) Assay for growth arrest and DNA damage 45 (GADD45G) using HepaRG (AID 2283499)
Procedure, shortened: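 Gain or loss of GADD45G mRNA, quantified by TaqMan qRT-PCR against three housekeeping genes, is fitted in both directions relative to 0.5% DMSO. Human HepaRG cultures receive test chemical for 48 h at up to 100 uM.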

[7] = read-out: Glutamate-cysteine ligase regulatory (GCLM), GCLM (gene 2730); assay: LTEA_HepaRG_GCLM: Life Technologies and Expression Analysis (LTEA) Assay for Glutamate-cysteine ligase regulatory (GCLM) using HepaRG (AID 2283500)
Procedure, shortened: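 HepaRG, 48 h dosing, 100 uM top, half-log x8, 0.5% DMSO vehicle. Readout: GCLM mRNA by TaqMan qRT-PCR, housekeeping-normalized (ACTB/GAPDH/POLR2A). Curves fit bidirectionally vs DMSO baseline.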

[8] = read-out: Glutathione S-transferase M3 (GSTM3), GSTM3 (gene 2947); assay: LTEA_HepaRG_GSTM3: Life Technologies and Expression Analysis (LTEA) Assay for Glutathione S-transferase M3 (GSTM3) using HepaRG (AID 2283501)
Procedure, shortened: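 HepaRG, plated 48 h, then serum-free induction medium; test chemical 48 h, duplicate; 100 uM top, half-log x8, 0.5% DMSO. Read-out: GSTM3 mRNA (TaqMan qRT-PCR, Fluidigm array). Bidirectional fit vs DMSO.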

[9] = read-out: Heat shock 70 kDa protein 1 (HSPA1A), gene 3303; assay: LTEA_HepaRG_HSPA1A: Life Technologies and Expression Analysis (LTEA) Assay for Heat shock 70 kDa protein 1 (HSPA1A) using HepaRG (AID 2283502)
Procedure, shortened: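 HepaRG, 48 h exposure, 8-pt half-log CRC from 100 uM in 0.5% DMSO, duplicates. Readout: TaqMan qRT-PCR of HSPA1A mRNA, housekeeping-normalized (ACTB/GAPDH/POLR2A). Bidirectional fit vs 0.5% DMSO baseline.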

[10] = read-out: Hypoxia-inducible factor 1-alpha (Homo sapiens) (UniProt Q16665); assay: LTEA_HepaRG_HIF1A: Life Technologies and Expression Analysis (LTEA) Assay for Hypoxia-inducible factor 1 (HIF1A) Trancription factor using HepaRG (AID 2283503)
Procedure, shortened: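 Gain- or loss-of-signal HIF1A mRNA changes are fitted against a DMSO baseline. HepaRG cultures receive eight concentrations, highest 100 uM, for 48 h in serum-free induction medium with 0.5% DMSO.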

Measured: AC50

Chain of Hypoxia-inducible factor 1-alpha (Homo sapiens) (Q16665 whole entry, looked up): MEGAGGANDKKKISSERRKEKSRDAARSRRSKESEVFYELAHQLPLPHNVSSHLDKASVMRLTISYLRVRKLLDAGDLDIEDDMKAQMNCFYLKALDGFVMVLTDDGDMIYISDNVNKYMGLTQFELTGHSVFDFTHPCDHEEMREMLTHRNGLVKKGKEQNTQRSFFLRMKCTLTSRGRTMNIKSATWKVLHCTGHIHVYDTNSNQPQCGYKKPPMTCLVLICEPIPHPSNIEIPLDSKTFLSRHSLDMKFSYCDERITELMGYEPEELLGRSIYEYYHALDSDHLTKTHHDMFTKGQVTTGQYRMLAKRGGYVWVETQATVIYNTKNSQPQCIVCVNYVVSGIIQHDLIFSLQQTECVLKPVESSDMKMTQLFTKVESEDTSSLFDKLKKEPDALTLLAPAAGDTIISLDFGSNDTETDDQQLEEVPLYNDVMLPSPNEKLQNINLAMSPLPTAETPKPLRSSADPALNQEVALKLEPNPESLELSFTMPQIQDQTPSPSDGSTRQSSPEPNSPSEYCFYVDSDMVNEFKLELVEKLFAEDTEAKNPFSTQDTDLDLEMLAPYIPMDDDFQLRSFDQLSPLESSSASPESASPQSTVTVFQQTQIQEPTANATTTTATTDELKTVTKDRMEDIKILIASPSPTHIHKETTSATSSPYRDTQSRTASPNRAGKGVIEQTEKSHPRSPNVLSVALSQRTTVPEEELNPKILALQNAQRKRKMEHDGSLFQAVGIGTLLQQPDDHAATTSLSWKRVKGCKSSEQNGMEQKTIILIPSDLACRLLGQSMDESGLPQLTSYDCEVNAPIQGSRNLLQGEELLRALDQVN

Nc1ccc(N=Nc2ccccc2)cc1
active: [1] 21.4 µM | [2] 13.3 µM | [3] 16.4 µM | [4] 15.1 µM | [5] 7.79 µM | [6] 15.6 µM | [8] 13.2 µM | [9] 34 µM
inactive: [7] | [10]

OCCOCCO
inactive: all assays above

O=C(Nc1ccccc1)c1ccccc1I
active: [1] 21.7 µM | [3] 28.9 µM | [5] 29.2 µM | [6] 10.3 µM | [7] 50 µM
inactive: [2] | [4] | [8] | [9] | [10]

CC(C)N(Cc1ccccc1)C(=O)C(C)(C)C
active: [1] 8.19 µM
inactive: all other assays above

N#CC(Br)(Br)C(N)=O
inactive: all assays above

O=[N+]([O-])C(Br)(CO)CO
inactive: all assays above

CCCSC(=O)N(CCC)CCC
inactive: all assays above

Clc1ccc(C(c2ccc(Cl)cc2)C(Cl)Cl)cc1
active: [1] 54.7 µM | [2] 22.4 µM | [3] 22.5 µM
inactive: all other assays above

O=C(N[C@H](c1ccccc1)[C@@H]1CN2CCC1CC2)c1c(Cl)ccc(C(F)(F)F)c1Cl
active: [1] 85.1 µM | [2] 14.6 µM | [3] 80.1 µM | [4] 73.7 µM | [6] 21.4 µM | [9] 73.8 µM
inactive: [5] | [7] | [8] | [10]

O=P(OCCCl)(OCCCl)OCCCl
active: [9] 9.92 µM
inactive: all other assays above

CN(C)c1ccc(C(=O)c2ccc(N(C)C)cc2)cc1
active: [1] 50 µM | [2] 50 µM
inactive: all other assays above

N#CC(Br)Br
inactive: all assays above

Nc1ccc([N+](=O)[O-])cc1
inactive: all assays above

Nc1cc(Cl)cc(C(=O)O)c1Cl
inactive: all assays above

OCCCBr
inactive: all assays above

CN(C)c1ccccc1
inactive: all assays above

CCCCOC(=O)c1ccccc1C(=O)OCc1ccccc1
inactive: all assays above

CCCCCOC(=O)c1ccccc1C(=O)OCCCCC
active: [2] 79.7 µM
inactive: all other assays above

Nc1ccc(Cc2ccc(N)cc2)cc1
inactive: all assays above

O=C(O)C1C2CCC(O2)C1C(=O)O (centres undefined)
active: [1] 77.9 µM | [2] 50 µM | [3] 71.5 µM | [4] 72.4 µM
not listed: [10]
inactive: all other assays above

Brc1ccc(Oc2ccccc2)cc1
inactive: all assays above

C1=Cc2cccc3cccc1c23
inactive: all assays above

O=C(Oc1ccc(Br)cc1)N1CCN2CCC1CC2
active: [1] 31.6 µM | [2] 40 µM
inactive: all other assays above

c1ccc2c(c1)oc1ccccc12
inactive: all assays above

CC(C)(C)C(O)(CCc1ccc(Cl)cc1)Cn1cncn1 (centres undefined)
active: [1] 11.5 µM | [2] 57 µM | [3] 50 µM | [4] 76.4 µM | [6] 50 µM | [7] 50 µM
inactive: [5] | [8] | [9] | [10]

Oc1ccccc1Cl
inactive: all assays above

Cc1ccc(N)c(N)c1
active: [1] 74.8 µM | [4] 28.9 µM
inactive: all other assays above

Cc1cccc(N)c1N
active: [1] 62.6 µM | [2] 50 µM | [4] 50 µM | [6] 50 µM
not listed: [3]
inactive: all other assays above

CO[C@@H]1[C@H](OC(=O)NC(=O)CCl)CC[C@]2(CO2)[C@H]1[C@@]1(C)O[C@@H]1CC=C(C)C
active: [1] 1.96 µM
not listed: [3]
inactive: all other assays above

CS(=O)(=O)NC(=O)c1cc(Oc2ccc(C(F)(F)F)cc2Cl)ccc1[N+](=O)[O-]
not listed: [3]
inactive: all other assays above

CCCCC(CC)COC(=O)c1ccc(C(=O)OCC(CC)CCCC)c(C(=O)OCC(CC)CCCC)c1 (centres undefined)
not listed: [3]
inactive: all other assays above

Cc1ccc(N=C=O)cc1N=C=O
active: [1] 23 µM | [2] 50 µM | [3] 31.7 µM | [4] 50 µM | [5] 30.3 µM | [6] 50 µM | [9] 30.4 µM
inactive: [7] | [8] | [10]

CC(C)COC(=O)c1ccccc1C(=O)OCC(C)C
inactive: all assays above

c1ccc(C2CO2)cc1 (centres undefined)
not listed: [8]
inactive: all other assays above

C=CCc1ccc2c(c1)OCO2
not listed: [3]
inactive: all other assays above

COc1cc(C=O)cc2c1[C@H](COC(N)=O)[C@]1(OC(C)=O)ON2C[C@H]2[C@@H]1N2C(C)=O
inactive: [7] | [8] | [9]
active: [1] 0.701 µM | [2] 0.0669 µM | [4] 1.06 µM | [5] 0.312 µM | [6] 21.8 µM | [10] 3.94 µM

Cn1cc(-c2ccccc2)c(=O)c(-c2cccc(C(F)(F)F)c2)c1
active: [6] 50 µM | [9] 16.3 µM
not listed: [3]
inactive: all other assays above

CCCCCCCCn1sccc1=O
active: [2] 78.9 µM | [3] 82.2 µM
inactive: all other assays above

c1ccc(NNc2ccccc2)cc1
not listed: [3]
inactive: all other assays above

[As]#[In]
not listed: [3]
inactive: all other assays above

O=[N+]([O-])c1ccc(Oc2ccc(Cl)cc2Cl)cc1
active: [5] 27.1 µM | [7] 50 µM
inactive: all other assays above

CCCCCCCCCCCCCN1CC(C)OC(C)C1 (centres undefined)
inactive: all assays above

Nc1ccc(Oc2ccc(N)cc2)cc1
active: [1] 50 µM
inactive: all other assays above
